Measured values taken from the supplement of paper PMC9262897, “Low-cost anti-mycobacterial drug discovery using engineered E. coli” (Nature Communications, 2022).
Where a name gives a salt, the structure may show the parent alone. ± gives the standard deviation of the averaged measurements.

Test system: E. coli TESEC Mtb Alr
Test: growth (OD600 after 10 h); higher = more growth (less inhibition)
Conditions: compound 0.1 mM
Experimental: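 TESEC Mtb Alr E. coli, or the Alr+ wild-type control, in 384-well plates with Prestwick library compounds at 0.1 mM and 1% DMSO, across arabinose induction levels of 1E3 to 1E7 nM. Growth is read as OD600 after 10 h at 37 °C in triplicate biological replicates.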

[1] = arabinose 1000 nM, raw OD600 reference: median of DMSO wells 0.294, cell-free background 0.041
[2] = arabinose 10000 nM, raw OD600 reference: median of DMSO wells 0.264, cell-free background 0.041
[3] = arabinose 100000 nM, raw OD600 reference: median of DMSO wells 0.201, cell-free background 0.041
[4] = arabinose 1000000 nM, raw OD600 reference: median of DMSO wells 0.193, cell-free background 0.041
[5] = arabinose 10000000 nM, raw OD600 reference: median of DMSO wells 0.146, cell-free background 0.041

Structure (SMILES)	growth [1]	growth [2]	growth [3]	growth [4]	growth [5]
CC(C)[C@H](N)C(=O)OCCOCn1cnc2c(=O)nc(N)[nH]c21 [Valacyclovir hydrochloride]	0.302 ± 0.0067	0.2661 ± 0.0012	0.22 ± 0.039	0.195 ± 0.0058	0.144 ± 0.0025
CCCNCC(O)COc1ccccc1C(=O)CCc1ccccc1 (stereo not given) [Propafenone hydrochloride]	0.241 ± 0.019	0.281 ± 0.012	0.176 ± 0.015	0.124 ± 0.0027	0.155 ± 0.006
C=CC1=C(C(=O)O)N2C(=O)[C@@H](NC(=O)/C(=N\O)c3csc(N)n3)[C@H]2SC1 [Cefdinir]	0.0401 ± 0.0026	0.0401 ± 0.00087	0.038 ± 0.0008	0.0415 ± 0.0031	0.0408 ± 0.0009
CCCC1C(=O)N2C(N(C)C)=Nc3ccc(C)cc3N2C1=O (stereo not given) [Azapropazone]	0.287 ± 0.0066	0.2549 ± 0.002	0.178 ± 0.011	0.158 ± 0.0037	0.134 ± 0.0021
OCCN1CCN(CCCN2c3ccccc3Sc3ccc(C(F)(F)F)cc32)CC1 [Fluphenazine dihydrochloride]	0.041 ± 0.0026	0.0391	0.03987 ± 0.00021	0.03867 ± 0.00012	0.0405 ± 0.00052
Cc1cc(=O)oc2cc(O)ccc12 [Hymecromone]	0.286 ± 0.024	0.25 ± 0.0054	0.177 ± 0.012	0.182 ± 0.0058	0.148 ± 0.0076
CNC[C@H](O)[C@@H](O)[C@H](O)[C@H](O)CO [Meglumine]	0.306 ± 0.016	0.254 ± 0.0031	0.212 ± 0.025	0.188 ± 0.0027	0.136 ± 0.0042
CCn1cc(C(=O)O)c(=O)c2cc(F)c(N3CCNCC3)nc21 [Enoxacin]	0.0427 ± 0.0002	0.03917 ± 0.00031	0.0439 ± 0.0015	0.0411 ± 0.0025	0.0452 ± 0.0001
